# Measurements from PubChem BioAssay (EPA / NIEHS).
# Several values for one entry are separate records, joined by “and”; a condition that tells them apart may be missing. Equal entries are not always repeated. Records with an inconclusive call do not appear. More than one record can exist for a structure, and the calls need not agree. Activity calls are given as the source filed them. The calls were made as follows: active = hit-call score of the fitted dose curve at least 0.9, where 1 is the maximum; inconclusive = response in the unintended direction; inactive = score below 0.9.
# Experiment: TOX21_p53_BLA_p2_viability: Viability Assessment in the Tox21 HCT-116 p53 Agonism Beta-lactamase Assay, Phase 2 (AID 2283591);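 also: compound exposure lasted 16 h at 37 °C; actives lower the ATP signal meaning cytotoxicity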
# Description: TOX21_p53_BLA_p2 is a cell-based, single-readout assay that uses HCT116, a human intestinal cell line, […] in a 1536-well plate.TOX21_p53_BLA_p2_viability is an assay readout measuring cellular ATP content and detected with CellTiter-Glo Luciferase-coupled ATP quantitation.TOX21_p53_BLA_p2_viability used a type of viability reporter where loss-of-signal activity can be used to understand changes in the cell viability. Furthermore, this assay endpoint can be referred to as a secondary readout, because this assay has produced multiple assay endpoints where this one serves a viability function. To generalize the intended target to other relatable targets, this assay endpoint is annotated to the cell cycle intended target family, where the subfamily is cytotoxicity.
# Thawing Method: Place 14 mL of pre-warmed thaw medium into a 15 mL of conical tub. Remove the vial of cells to be thawed from liquid nitrogen and thaw rapidly by placing at 37C in a water bath with gentle agitation for 1-2 minutes. Decontaminate the vial by wiping with 70% ethanol before opening in a biological safety cabinet. Transfer the vial contents drop-wise into 14 mL of thaw medium in a sterile 15-mL conical tub. Centrifuge cells at 900 rpm for 4 minutes and resuspend in thaw medium. Transfer contents to the T75 tissue culture flask containing Thaw Medium and place flask in a humidified 37C/5% CO2 incubator. Switch to growth medium at first passage.Propagation Method: Aspirate medium, rinse once in DPBS, add 0.25% Trypsin/EDTA and swirl to coat the cell evenly. Add an equal volume of Growth Medium to inactivate Trypsin after 2-3 minutes incubation at 37C. Centrifuge cells at 900 rpm for 4 minutes and resuspend in growth medium. Cell should be passage or fed at least twice a week.Assay Protocol: Harvest cells from culture in growth medium and resuspend in assay medium. 2.2 Dispense 4000 cells/5 uL/well into 1536-well black/clear bottom plates using a Multidrop dispenser. After the cells were incubated at 37C for 5 hours, 23 nL of compounds dissolved in DMSO were transferred to the assay plate by a PinTool resulting in a 217-fold dilution. Incubate the plates for 16 hours at 37C, 5% CO2. Add 1 uL of 6X LiveBLAzer FRET B/G (CCF4-AM) Substrate Mixture to each well using a BioRAPTR dispenser and incubate the plates at room temperature for 2 hours. Measure fluorescence intensity at 460 and 530 nm emission and 405 nm excitation by an Envision detector. Data is expressed as the ratio of 460nm/530nm emissions. Add 4 uL of Cell-titer Glo to each well using BioRAPTR and incubate the plates at room temperature for […]. For cell viability readout that measures cytotoxicity, 4 ul/well of CellTiter-Glo reagent was added into the assay plates using a Flying Reagent Dispenser. After 30 min incubation at room temperature, the luminescence intensity in the plates was measured using a ViewLux plate reader.
SMILES,outcome,AC50
CCCCCC(C)OC(=O)COc1ccc(Cl)c2cccnc12 (stereo not given),inactive,–
COC(=O)CC(C(C)=O)C(=O)OC (stereo not given),inactive,–
C=CC(=O)OCC(CO)(COCC(COC(=O)C=C)(COC(=O)C=C)COC(=O)C=C)COC(=O)C=C,–,4.15 µM (active)
Oc1ccc(Cc2ccccc2O)cc1,inactive,–
CC(C)(C)C1CCCCC1O (stereo not given),inactive,–
Cc1ccc(C)c(S(=O)(=O)O)c1,inactive,–
OCC1CCC(CO)CC1 (stereo not given),inactive,–
O=C1OC(=O)c2cc(-c3ccc4c(c3)C(=O)OC4=O)ccc21,inactive,–
O=c1cc(-c2ccccc2)oc2ccc3ccccc3c12,inactive,–
Nc1ccc(O)c(C(=O)O)c1,inactive,–
CC(C)(C)c1ccc(CCC=O)cc1,inactive,–
O=C(Nc1ccc(Cl)c(Cl)c1)c1cc(Cl)cc(Cl)c1O,–,0.558 µM (active)
Oc1c(Cl)cc(Cl)cc1Sc1cc(Cl)cc(Cl)c1O,inactive,43.1 µM (active) and 23.4 µM (active) and 76.2 µM (active)
Oc1c(Cl)ccc(Cl)c1Cl,inactive,–
CCCCc1oc2ccccc2c1C(=O)c1cc(I)c(OCCN(CC)CC)c(I)c1,inactive,59.9 µM (active)
CC(=O)Nc1ccc(S(N)(=O)=O)cc1,inactive,–
NS(=O)(=O)O,inactive,–
CC(O)COc1ccccc1 (stereo not given),inactive,–

SMILES,outcome,AC50
CCCCCCc1ccc(N)cc1,inactive,–
O=C(Nc1cccc([N+](=O)[O-])c1)c1cc2ccccc2cc1O,inactive,–
CC(C)(O)C(=O)c1ccccc1,inactive,–
C[C@]12CC[C@@H]3c4ccc(O)cc4CC[C@H]3[C@@H]1CC[C@@H]2OC(=O)CCC1CCCC1,inactive,–
NNc1nc(-c2ccc([N+](=O)[O-])cc2)cs1,inactive,–
CN(C)c1ccc(C(=C2C=CC(=[N+](C)C)C=C2)c2ccccc2)cc1,inactive,1.83 µM (active)
CCN(CC)CC,inactive,–
O=C(NO)c1ccccc1,inactive,–
CC1=CC(=O)c2ccccc2C1=O,inactive,51.1 µM (active)
COCN(COC)c1nc(N(COC)COC)nc(N(COC)COC)n1,inactive,–
NCc1cccc(CN)c1,inactive,–
CCCCCCCCCCCCCC[n+]1ccccc1,inactive,–
Cc1cc(Cc2cc(C)cc(C(C)(C)C)c2O)c(O)c(C(C)(C)C)c1,–,10.8 µM (active) and 10.5 µM (active)
C=CC(C)(CCC=C(C)C)OC(C)=O (stereo not given),inactive,–
Cc1ccccc1C(OCCN(C)C)c1ccccc1 (stereo not given),inactive,–
CC=O,–,46.2 µM (active)
CCCCCCCCC1CCC(=O)O1 (stereo not given),inactive,–
Nc1cc(Cl)c(-c2cc(Cl)c(N)cc2Cl)cc1Cl,–,31.3 µM (active) and 40.9 µM (active)
